Test in all cases: NCI-60 one-dose screen, 48 h (100 = growth as untreated, 0 = no growth, -100 = all killed)
Common to all, as to settings: 10 µM unless noted

Assay [1] relates to HCT-15 colon.
For assay [2], the system named is HT29 colon.
Assay [3] relates to SNB-75 CNS.
Assay [4] deals with SNB-19 CNS.
The subject of assay [5] is U251 CNS.
Assay [6] deals with PC-3 prostate.
The subject of assay [7] is SK-MEL-5 melanoma.
The test system of assay [8] is UACC-62 melanoma.
The test system of assay [9] is SK-MEL-28 melanoma.
For assay [10], the system named is LOX IMVI melanoma.

Molecules are shown by their SMILES. Compounds without any hit were thinned out: in the full panel of roughly 83,000, 20% have a hit.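 Results are percent growth after 48 hours of single-concentration exposure. 100 means growth as in untreated cells, lower positive values show inhibition; negative values down to -100 show cell death.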 Values without a mark were called inactive. The source made the active and inactive calls. The calls were made as follows: active = growth percent below 10; inactive = the rest.

Regarding `Cc1ccccc1CCO`, the growth in assay [1] was 99.8%; in [2], 76.4%; in assay [3] it was 102%; in [4], 108%; in assay [5] it was 98.6%; in assay [6] it was 97.6%. Further, the growth in assay [7] was 102%; in assay [8] it was 108%; in assay [9] it was 99.9%.
In the case of `COc1ccc(/C=N\NC(=O)c2ccncc2)cc1O`, the growth in assay [1] is 107%; in assay [2], 112%; in [3], 74.8%; in [4] it was 95.1%; in assay [6], 106%; in assay [7] it was 92.5%. Besides, the growth in assay [8] was 99.8%; in [10] it was 97.2%; in assay [9], 104%.
With `Cc1nn(-c2nc3ccccc3[nH]2)c2c1C(c1ccc3c(c1)OCO3)CC(=O)N2` (stereo not drawn), the growth in assay [1] was 47.6%; in assay [2], 34.7%; in assay [3], 39.8%; in assay [4], 49%; in [5], 30.5%; in assay [7] it was 12.4%. For the same compound, the growth was 27.3% in [8] and 82.3% in [9].
Take `O=C(O)c1ccc(=O)[nH]n1`: the growth in assay [1] is 101%; in [2], 123%; in assay [3], 98.4%; in assay [4] it was 102%; in assay [5], 109%; in [7] it was 110%. Besides, the growth in assay [8] was 98.2%; in assay [10], 96.2%; in assay [9] it was 109%.
As to `O=C(CO[N+](=O)[O-])Nc1ccc(C(=O)/C=C/c2ccc(Cl)cc2)cc1`, the growth is 58.9% in assay [1]; -23.4% (active) in assay [2]; 69.7% in assay [3]; 87.9% in [4]; 14.9% in assay [5]; 27.6% in assay [6]. Moreover, the growth was 54.5% in assay [7], 49.2% in assay [8] and 86.8% in [9].
As for `ClC1=C2NC=NC2n2c(nnc2-c2ccc(Cl)cc2)N1` (stereo not drawn), the growth in [1] was 96.4%; in assay [2], 91.5%; in assay [3], 107%; in [4], 92.7%; in assay [5] it was 89.6%; in assay [7], 96.9%. In addition, the growth is 92.1% in assay [8], 108% in [10] and 102% in assay [9].
In the case of `CCOC(=O)/C=C/C(=O)[C@H](CC(C)C)NC(=O)[C@H](Cc1ccccc1)NC(=O)OCc1ccccc1`, the growth in [1] is 15.5%; in assay [2], 57.9%; in assay [3] it was 69.2%; in assay [4] it was 93.7%; in assay [5] it was 50.8%; in assay [7] it was 97.5%. The values for the growth in [8], in [10] and in assay [9] were 14.4%, -82.9% (active) and 34.7%, respectively.
As for `CCOC(=O)c1ccc2c(c1)nc(/C=C/c1ccc(Cl)cc1)n2-c1cc(C(C)(C)C)[nH]n1`, the growth in [1] is 35.6%; in [2] it was 57.7%; in [3], 0.573% (active); in assay [4], 77.6%; in assay [5], 50.5%; in assay [7] it was 62.1%. Also, the growth in [8] was 19.1%; in [9], 47.3%.
Regarding `CN1C2CCC1/C(=C\c1ccc(Cl)cc1)C1=C2[C@@H](c2ccc(Cl)cc2)C(C#N)=C(N)O1` (stereo partly drawn), the growth in assay [1] was 71.9%; in assay [2] it was 65.2%; in [3], 92.4%; in [4], 99.8%; in assay [6] it was 82.4%; in [7] it was 88.9%. For the same compound, the growth in [8] is 75.7%; in [10] it was 91.7%; in [9], 80%.
Take `O=C(CCCCN1CCOCC1)Nc1ccc(Cn2nnc3c2C(=O)c2nnn(Cc4ccc(NC(=O)CCCCN5CCOCC5)cc4)c2C3=O)cc1`: the growth in assay [1] was -37% (active); in assay [2], -28.6% (active); in [3], -92.3% (active); in assay [4] it was -86.2% (active); in [5], -85.2% (active); in assay [6] it was 0.413% (active). Moreover, the growth in [7] was -95.8% (active); in assay [8], -80% (active); in assay [9], -54.9% (active).
As for `C=C1CC[C@@H]2[C@](C)(COC(C)=O)[C@H](OC(C)=O)CC[C@@]2(C)[C@@H]1CC(Nc1ccc(S(=O)(=O)Nc2ccc(Cl)nn2)cc1)C1=CCOC1=O` (stereo partly drawn), the growth was -18.4% (active) in [1]; -18.3% (active) in [2]; 25.2% in assay [3]; 76% in assay [4]; -41.2% (active) in assay [5]; 35.8% in [7]. Moreover, the figures for the growth in [8], in assay [10] and in assay [9] were -50% (active), -84.6% (active) and 6.66% (active), respectively.
With `CCCCCCCCCCCCCC(=O)C(C)N` (stereo not drawn), the growth in [1] is 3.51% (active); in assay [2], 13.8%; in [3], 34.1%; in assay [4], 77.5%; in [5], 18.2%; in [7], 90.3%. The growth is -71.1% (active) in assay [8], -79.6% (active) in assay [10] and 73.9% in assay [9].
With `N=c1c2ccccc2nc2n1CCCCC2`, the growth in [1] was 110%; in assay [2], 110%; in assay [3] it was 99.7%; in assay [4] it was 103%; in [5], 101%; in [6], 116%. In addition, the growth is 100% in assay [7], 106% in assay [8] and 103% in assay [9].
For the compound `CN1CCCCC1CCN1c2ccccc2Sc2ccc(Br)cc21` (stereo not drawn), the growth in [1] was 54.6%; in [2], 29.8%; in assay [3], 3.86% (active); in assay [4] it was 97.4%; in assay [6], 56.2%; in [7], 60.3%. Also, the growth was 76.8% in [8], 60% in assay [10] and 68.6% in [9].
For the compound `O=C(CN1CCOCC1)Nc1ccc(Cn2nnc3c2C(=O)c2nnn(Cc4ccc(NC(=O)CN5CCOCC5)cc4)c2C3=O)cc1`, the growth in assay [1] was 70.8%; in assay [2] it was -37.3% (active); in assay [3], -87.4% (active); in [4], -15% (active); in [5] it was -92.1% (active); in [7], -86.9% (active). For the same compound, the growth is -77.3% (active) in [8], -25.1% (active) in assay [10] and -34.6% (active) in [9].
